Where “and” joins values, the source holds several entries; their conditions need not be identical. Equal values may be shown once. This is part of a sample that, as a whole, favours compounds with a hit. Of some 83,000 tested, about 20% had one in any assay.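 Method: cells in 96-well plates; compound added at one concentration; 48 h incubation; percent growth measured; values under 10 scored active.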 Calls of active or inactive are those of the source.
How the values were obtained:
Assay in all cases: NCI-60 one-dose screen, 48 h (100 = growth as untreated, 0 = no growth, -100 = all killed)
T-47D breast = test system: T-47D breast
BT-549 breast = test system: BT-549 breast
MDA-MB-435 melanoma = test system: MDA-MB-435 melanoma
SW-620 colon = test system: SW-620 colon
MCF7 breast = test system: MCF7 breast
HCT-116 colon = test system: HCT-116 colon
HCC-2998 colon = test system: HCC-2998 colon
KM12 colon = test system: KM12 colon

`CCCCCCCCn1ccc2cc(NC(=O)CN3CCN(c4nc(C)cc(N5CCCCC5)n4)CC3)ccc21` was tested, and the growth (T-47D breast; 10 µM unless noted) was 79.6% (inactive), the growth (BT-549 breast; 10 µM unless noted) was 83.4% (inactive) and the growth (MDA-MB-435 melanoma; 10 µM unless noted) was 92.4% (inactive). The growth (SW-620 colon; 10 µM unless noted) was 87.6% (inactive), the growth (MCF7 breast; 10 µM unless noted) was 70.8% (inactive) and the growth (HCT-116 colon; 10 µM unless noted) was 76% (inactive). The growth (HCC-2998 colon; 10 µM unless noted) was 117% (inactive) and the growth (KM12 colon; 10 µM unless noted) was 86.4% (inactive).

In the case of `CN1CCN(CCCN2c3ccccc3Sc3ccc(Cl)cc32)CC1`, the growth (T-47D breast; 10 µM unless noted) is reported as 63.5% (inactive), the growth (BT-549 breast; 10 µM unless noted) is reported as 85.8% (inactive) and 91.1% (inactive) and the growth (MDA-MB-435 melanoma; 10 µM unless noted) is reported as 30.3% (inactive) and 42.4% (inactive). The growth (SW-620 colon; 10 µM unless noted) was 83.2% (inactive) and 94% (inactive), the growth (MCF7 breast; 10 µM unless noted) was 37.2% (inactive) and 63.8% (inactive) and the growth (HCT-116 colon; 10 µM unless noted) was 57.5% (inactive) and 70.6% (inactive). For the same molecule, the growth (HCC-2998 colon; 10 µM unless noted) was 66.8% (inactive) and the growth (KM12 colon; 10 µM unless noted) was 73.8% (inactive) and 98.2% (inactive).

For `Nc1c(C(=O)Nc2ccncc2)sc2nc3c(cc12)CCCCCCCC3`, the growth (T-47D breast; 10 µM unless noted) was -71.2% (active), the growth (BT-549 breast; 10 µM unless noted) was -60.8% (active) and the growth (MDA-MB-435 melanoma; 10 µM unless noted) was -89.9% (active). The growth (SW-620 colon; 10 µM unless noted) was -69.2% (active), the growth (MCF7 breast; 10 µM unless noted) was -83.4% (active) and the growth (HCT-116 colon; 10 µM unless noted) was -76.3% (active). For the same molecule, the growth (HCC-2998 colon; 10 µM unless noted) was -54.3% (active) and the growth (KM12 colon; 10 µM unless noted) was -80.4% (active).

With `CC(=O)/C=C/c1ccc(N(CCO)Cc2ccc(C(C)(C)C)cc2)cc1` the growth (T-47D breast; 10 µM) was 60.2% (inactive), the growth (T-47D breast; 100 µM) was -83.2% (active) and the growth (BT-549 breast; 10 µM) was 79% (inactive). The growth (BT-549 breast; 100 µM) was -88.9% (active), the growth (MDA-MB-435 melanoma; 10 µM) was 80.7% (inactive) and the growth (MDA-MB-435 melanoma; 100 µM) was -94.4% (active). The growth (SW-620 colon; 10 µM) was 83.9% (inactive), the growth (SW-620 colon; 100 µM) was -91.8% (active) and the growth (MCF7 breast; 10 µM) was 62.9% (inactive). The growth (MCF7 breast; 100 µM) was -55.4% (active), the growth (HCT-116 colon; 10 µM) was 67.2% (inactive) and the growth (HCT-116 colon; 100 µM) was -98.1% (active). For the same molecule, the growth (HCC-2998 colon; 10 µM) was 86.7% (inactive), the growth (HCC-2998 colon; 100 µM) was -89.2% (active) and the growth (KM12 colon; 10 µM) was 81.2% (inactive). For the same molecule, the growth (KM12 colon; 100 µM) was -78.2% (active).

`COc1ccc(Cn2cc(C(=O)Nc3cccnc3Nc3ccccc3)nn2)cc1` was tested, and the growth (T-47D breast; 10 µM unless noted) was 91.7% (inactive), the growth (BT-549 breast; 10 µM unless noted) was 86.9% (inactive) and the growth (MDA-MB-435 melanoma; 10 µM unless noted) was 96.5% (inactive). The growth (SW-620 colon; 10 µM unless noted) was 112% (inactive), the growth (MCF7 breast; 10 µM unless noted) was 91% (inactive) and the growth (HCT-116 colon; 10 µM unless noted) was 103% (inactive). For the same molecule, the growth (HCC-2998 colon; 10 µM unless noted) was 88.5% (inactive) and the growth (KM12 colon; 10 µM unless noted) was 97.8% (inactive).

`Cc1ccc(/C=C2\COc3ccc(O)c(O)c3C2=O)cc1` was tested, and the growth (T-47D breast; 10 µM unless noted) was -7.19% (active), the growth (BT-549 breast; 10 µM unless noted) was -13.1% (active) and the growth (MDA-MB-435 melanoma; 10 µM unless noted) was -24.4% (active). For the same molecule, the growth (SW-620 colon; 10 µM unless noted) was -32.4% (active), the growth (MCF7 breast; 10 µM unless noted) was 15.1% (inactive) and the growth (HCT-116 colon; 10 µM unless noted) was -22.9% (active). The growth (HCC-2998 colon; 10 µM unless noted) was 9.54% (active) and the growth (KM12 colon; 10 µM unless noted) was -19.9% (active).

`CCOC(=O)c1cnn(-c2ccc(S(N)(=O)=O)cc2)c1N` was tested, and the growth (T-47D breast; 10 µM unless noted) was 103% (inactive), the growth (BT-549 breast; 10 µM unless noted) was 96% (inactive) and the growth (MDA-MB-435 melanoma; 10 µM unless noted) was 109% (inactive). For the same molecule, the growth (SW-620 colon; 10 µM unless noted) was 110% (inactive), the growth (MCF7 breast; 10 µM unless noted) was 95.2% (inactive) and the growth (HCT-116 colon; 10 µM unless noted) was 94.4% (inactive). The growth (HCC-2998 colon; 10 µM unless noted) was 115% (inactive) and the growth (KM12 colon; 10 µM unless noted) was 122% (inactive).

In the case of `CN(Cc1ccccc1)c1nc(Cl)c(C2CC(c3ccc(F)cc3)=NN2C=O)s1` (stereo unspecified), the growth (T-47D breast; 10 µM unless noted) is reported as 85.5% (inactive), the growth (BT-549 breast; 10 µM unless noted) is reported as 113% (inactive) and the growth (MDA-MB-435 melanoma; 10 µM unless noted) is reported as 96.8% (inactive). The growth (SW-620 colon; 10 µM unless noted) was 101% (inactive), the growth (MCF7 breast; 10 µM unless noted) was 86.7% (inactive) and the growth (HCT-116 colon; 10 µM unless noted) was 86.9% (inactive). The growth (HCC-2998 colon; 10 µM unless noted) was 95.4% (inactive) and the growth (KM12 colon; 10 µM unless noted) was 93.2% (inactive).

In the case of `CC[C@]12CN3CCc4c([nH]c5ccccc45)[C@@](C(=O)OC)(c4cc5c(cc4OC)N(C)[C@H]4[C@@](O)(C(=O)OC)[C@H](OC(C)=O)[C@]6(CC)C=CCN7CC[C@]54[C@@H]76)CC(C3)[C@H]1O2` (stereo partly specified), the growth (T-47D breast; 10 µM unless noted) is reported as 54.8% (inactive), the growth (BT-549 breast; 10 µM unless noted) is reported as -26% (active) and the growth (MDA-MB-435 melanoma; 10 µM unless noted) is reported as -43.8% (active). For the same molecule, the growth (SW-620 colon; 10 µM unless noted) was 17.1% (inactive), the growth (MCF7 breast; 10 µM) was 15.7% (inactive) and the growth (MCF7 breast; 100 µM) was 35.1% (inactive) and -19% (active). For the same molecule, the growth (HCT-116 colon; 10 µM unless noted) was 0.479% (active), the growth (HCC-2998 colon; 10 µM unless noted) was -14.6% (active) and the growth (KM12 colon; 10 µM unless noted) was -17.6% (active).

`COc1ccc(C(c2cc(OC)c(OC)c(OC)c2)n2ccnc2)cc1O` (stereo unspecified) was tested, and the growth (T-47D breast; 10 µM unless noted) was 42.6% (inactive), the growth (BT-549 breast; 10 µM unless noted) was -0.0718% (active) and the growth (MDA-MB-435 melanoma; 10 µM unless noted) was -29.5% (active). For the same molecule, the growth (SW-620 colon; 10 µM unless noted) was 28.6% (inactive), the growth (MCF7 breast; 10 µM unless noted) was 18.4% (inactive) and the growth (HCT-116 colon; 10 µM unless noted) was 6.88% (active). For the same molecule, the growth (HCC-2998 colon; 10 µM unless noted) was 25% (inactive) and the growth (KM12 colon; 10 µM unless noted) was 17% (inactive).

`CCCCCCCCCCCCCCCC[N+](C)(C)CCN(Cc1ccc(OC)cc1)c1ncccn1` was tested, and the growth (T-47D breast; 10 µM unless noted) was -5.46% (active) and 42.2% (inactive), the growth (BT-549 breast; 10 µM unless noted) was -75% (active) and 61.8% (inactive) and the growth (MDA-MB-435 melanoma; 10 µM unless noted) was -96.8% (active). For the same molecule, the growth (SW-620 colon; 10 µM unless noted) was -86% (active) and 76.9% (inactive), the growth (MCF7 breast; 10 µM unless noted) was 20.1% (inactive) and 47.6% (inactive) and the growth (HCT-116 colon; 10 µM unless noted) was -85.6% (active) and -62.4% (active). The growth (HCC-2998 colon; 10 µM unless noted) was -76% (active) and 50.2% (inactive) and the growth (KM12 colon; 10 µM unless noted) was -100% (active) and 33.6% (inactive).

With `O=c1cc(N/N=C/c2ccc(F)cc2)c2cc(Cl)ccc2[nH]1` the growth (T-47D breast; 10 µM unless noted) was 68.5% (inactive), the growth (BT-549 breast; 10 µM unless noted) was 93.6% (inactive) and the growth (MDA-MB-435 melanoma; 10 µM unless noted) was 78.6% (inactive). For the same molecule, the growth (SW-620 colon; 10 µM unless noted) was 101% (inactive), the growth (MCF7 breast; 10 µM unless noted) was 84.6% (inactive) and the growth (HCT-116 colon; 10 µM unless noted) was 84.1% (inactive). For the same molecule, the growth (HCC-2998 colon; 10 µM unless noted) was 85.1% (inactive) and the growth (KM12 colon; 10 µM unless noted) was 108% (inactive).

`O=C1OCC2=C1C(c1cccc(C(F)(F)F)c1)c1cc3c(cc1N2CCO)OCCO3` (stereo unspecified) was tested, and the growth (T-47D breast; 10 µM unless noted) was 51% (inactive), the growth (BT-549 breast; 10 µM unless noted) was 41.7% (inactive) and the growth (MDA-MB-435 melanoma; 10 µM unless noted) was -41.1% (active). The growth (SW-620 colon; 10 µM unless noted) was 24.5% (inactive), the growth (MCF7 breast; 10 µM unless noted) was 23.1% (inactive) and the growth (HCT-116 colon; 10 µM unless noted) was 10.3% (inactive). The growth (HCC-2998 colon; 10 µM unless noted) was 8.81% (active) and the growth (KM12 colon; 10 µM unless noted) was 16.9% (inactive).

`COC(=O)c1c2c(c(C)[n+]([O-])c1C)C(=O)C(NCCN1CCOCC1)=CC2=O` was tested, and the growth (T-47D breast; 10 µM unless noted) was 80.6% (inactive), the growth (BT-549 breast; 10 µM unless noted) was 91.4% (inactive) and the growth (MDA-MB-435 melanoma; 10 µM unless noted) was 49.9% (inactive). The growth (SW-620 colon; 10 µM unless noted) was 64.3% (inactive), the growth (MCF7 breast; 10 µM unless noted) was 55.9% (inactive) and the growth (HCT-116 colon; 10 µM unless noted) was 28.3% (inactive). The growth (HCC-2998 colon; 10 µM unless noted) was 74.1% (inactive) and the growth (KM12 colon; 10 µM unless noted) was 71.6% (inactive).

Reference: PubChem BioAssay (NCI)
